Results taken from article PMC4552634, “A New Set of Chemical Starting Points with Plasmodium falciparum Transmission-Blocking Potential for Antimalarial Drug Discovery” (PLoS ONE, 2015).
Read-outs that look alike come from different tables or passages of the source. About 3,200 (25%) of roughly 13,000 compounds showed an effect of 50% or more. Some of the results follow.

Test system: P. falciparum stage V gametocytes
Parameters: BacTiter-Glo ATP luminescence viability of purified stage V gametocytes in 384-well plates, per cent inhibition versus DMSO
Conditions: 48 h, 5 µM, inhibitor

CCCCc1cc(NCc2ccncc2)nc(Nc2ccccc2)n1 [TCMDC-133995] was tested, and the “% Inhibition” value was 8.477%.

COc1cc(Nc2ccc3cc(S(=O)(=O)N4CCCCC4C)ccc3n2)cc(OC)c1OC (stereo not drawn) [TCMDC-125163] was tested, and the “% Inhibition” value was -47.67%.

In the case of c1ccc(-c2nc3ccccc3[nH]2)c(Nc2ccnc3cc(-c4nccs4)ccc23)c1 [TCMDC-138346], the “% Inhibition” value is reported as 44.29%.

CC1CN(c2ccc(NC(=O)c3ccsc3)cc2C(=O)N2CCN(Cc3ccc(C(C)(C)C)cc3)CC2)CC(C)O1 (stereo not drawn) [TCMDC-139281] was tested, and the “% Inhibition” value was 17.04%.

For CCOC(=O)c1c(C)n(-c2ccccc2)c2ccc(OC(=O)COc3ccc(Cl)cc3Cl)cc12 [TCMDC-124380], the “% Inhibition” value was -46.8%.

O=C(Nc1ccc(Cl)cc1F)NC1CCN(CCCCCNC(=O)C2CC2c2ccc(Cl)c(Cl)c2)CC1 (stereo not drawn) [TCMDC-136258] was tested, and the “% Inhibition” value was 66.19%.

With CC(C)C(=O)NC(Nc1ccc([N+](=O)[O-])cc1)C(Cl)(Cl)Cl (stereo not drawn) [TCMDC-125799] the “% Inhibition” value was 71.39%.

CN1CCN(c2nc(NCCc3ccc(O)cc3)nc(NCc3ccccc3-c3ccc(C(F)(F)F)cc3)n2)CC1 [TCMDC-138322] was tested, and the “% Inhibition” value was -8.259%.

For CC(C)N=C(N)NN=Cc1ccc(Cl)c(Cl)c1 [TCMDC-138131], the “% Inhibition” value was -38.45%.

For CN(C)CCN(C)Cc1nc(-c2ccc3c(Nc4ccc(Oc5ccccc5)cc4)ccnc3c2)cs1 [TCMDC-138408], the “% Inhibition” value was 77.6%.

For CC1CC(NCCCNc2cc(=O)c3ccccc3[nH]2)c2cc(Cl)c(Cl)c(Cl)c21 (stereo not drawn) [TCMDC-139479], the “% Inhibition” value was 22.71%.

O=C(Nc1ccc(-c2ccccc2)c(OCCN2CCNCC2)c1)c1ccc(-c2ccc(Cl)cc2)cc1 [TCMDC-138818] was tested, and the “% Inhibition” value was 100.4%.

With CC(=O)N(C)C1CCN(Cc2cccc(-c3ccc(-c4nc5cc(F)ccc5[nH]4)cc3)c2)C1.O=C(O)C(F)(F)F (stereo not drawn) [TCMDC-133894] the “% Inhibition” value was 26.71%.

CCNc1cc(C(=O)N[C@@H](Cc2ccccc2)[C@H](O)CNCc2cccc(-n3ccnc3)c2)cc(N2CCCC2=O)c1 [TCMDC-141686] was tested, and the “% Inhibition” value was 34.28%.

For CCCCCOc1ccc(C(=NC)N(CCCCC)CCCCC)c2ccccc12 [TCMDC-137703], the “% Inhibition” value was 109.8%.

With O=C(NC1CCN(CCC(NC(=O)c2ccccc2)c2ccc(Cl)c(Cl)c2)CC1)c1ccc(Cl)cc1 (stereo not drawn) [TCMDC-141712] the “% Inhibition” value was -1.186%.

In the case of CC(C)COc1ccc(Cl)cc1Cc1ccc(-c2nc3ccc(CCN(C)C)cc3[nH]2)o1 [TCMDC-136891], the “% Inhibition” value is reported as 30.85%.

For O=C(NCCCCN1CC=C(c2ccc3c(c2OCC2CC2)CCCC3)CC1)c1ccc(-c2ccc(C(F)(F)F)cc2)cc1 [TCMDC-138758], the “% Inhibition” value was -36.04%.

In the case of CCC[C@@H]([C@@H](CC(C)C)C(=O)N[C@H](C(=O)Nc1nccs1)C(C)(C)SCCNC(=O)OCC)N(O)C=O [TCMDC-137761], the “% Inhibition” value is reported as 30.89%.

With CCCN1CCN(CC(O)CNC(=O)Nc2ccc(Cl)cc2)CC1 (stereo not drawn) [TCMDC-134645] the “% Inhibition” value was -0.7262%.

In the case of Cc1ccc(Nc2nccc(Nc3ccc4c(C)[nH]nc4c3)n2)cc1F [TCMDC-138542], the “% Inhibition” value is reported as -63.2%.

For OCc1ccc2nc3c(cc2c1)-c1cccc2cccc-3c12 [TCMDC-137756], the “% Inhibition” value was 2.597%.

With Cc1cc(N2CCCC2)nc(Nc2ccc(NC(=O)c3ccccc3F)cc2)n1 [TCMDC-124710] the “% Inhibition” value was -34.77%.

In the case of CN1CC[C@@H](Oc2cc(CNC(=O)c3ccc(-c4ccc(Cl)cc4)s3)ccc2C(F)(F)F)C1 [TCMDC-136151], the “% Inhibition” value is reported as -38.31%.

In the case of Clc1ccc(-c2ccc(CNCCCN3CCCC3)cc2)cc1 [TCMDC-140148], the “% Inhibition” value is reported as 75.83%.

With COC(=O)C(Cc1ccccc1)C(CSCc1ccc(OC)cc1)C(=O)N[C@@H](C(=O)OC(C)(C)C)c1ccc(C(C)(C)C)cc1 (stereo partly drawn) [TCMDC-131235] the “% Inhibition” value was 8.806%.

In the case of CCCCOc1cc(CNCCCCCCNCc2cc(OCCCC)cc3ccccc23)c2ccccc2c1 [TCMDC-137824], the “% Inhibition” value is reported as 36.59%.

Cc1cccc(CN2CCC(CNC(=O)c3cc4c(-c5ccccc5F)nn(C)c4s3)CC2)c1 [TCMDC-124566] was tested, and the “% Inhibition” value was 59.21%.

CC(C)n1nc(C(=O)N2CCN(c3ccccc3)CC2)c2ccccc2c1=O [TCMDC-124333] was tested, and the “% Inhibition” value was 78.8%.

In the case of Cc1cccn2c(=O)c3cc(C(=O)NCCc4ccccc4)c(=N)n(CCCOC(C)C)c3nc12 [TCMDC-125410], the “% Inhibition” value is reported as 68.18%.

With CNC(=O)COc1cc(C)c(C2CCN(CCCCNC(=O)c3ccc(-c4ccc(C(F)(F)F)cc4)cc3)CC2)cc1C [TCMDC-138846] the “% Inhibition” value was 42.45%.

With O=C(/C=C/c1ccc(Cl)c(Cl)c1)NCCCCCN1CCC(c2c[nH]c3ccccc23)C(O)C1 (stereo not drawn) [TCMDC-139694] the “% Inhibition” value (% Inhibition) was -6.926%.

In the case of O=C(NCCCCN1CCC(c2ccc3c(c2OCCO)CCCC3)CC1)c1ccc(-c2ccc(C(F)(F)F)cc2)cc1 [TCMDC-138714], the “% Inhibition” value is reported as 98.87%.

For N#Cc1ccc2c(c1)CN(CC[C@H]1CC[C@H](NC(=O)/C=C/c3c[nH]c4ccccc34)CC1)CC2 [TCMDC-139191], the “% Inhibition” value (% Inhibition) was -21.51%.

In the case of N#Cc1cccc(NC(=O)Nc2cccc(-c3cccc(-c4nc5ccccc5[nH]4)c3)c2)c1 [TCMDC-133193], the “% Inhibition” value is reported as -45.89%.

O=[N+]([O-])c1cccc(CNC2CCN(Cc3ccc(-c4ccccc4)cc3)CC2)c1 [TCMDC-141203] was tested, and the “% Inhibition” value was 57.53%.

With C[C@@H](CC1CCCCC1)OC(=O)N[C@H]1CCN(C#N)C1 [TCMDC-138496] the “% Inhibition” value was 45.07%.

Cc1nc(-c2nc(NCc3ccccn3)ncc2-c2ccsc2)sc1C [TCMDC-125360] was tested, and the “% Inhibition” value was 31.08%.

N#CC(NC(=O)C=Cc1ccccc1)c1ccccc1 (stereo not drawn) [TCMDC-131635] was tested, and the “% Inhibition” value was -0.4742%.

Oc1cc(Nc2ccnc3cc(-c4cccc(CN5CCOCC5)c4)ccc23)c(F)cc1Cl [TCMDC-138434] was tested, and the “% Inhibition” value was 12.33%.

With Cc1nc(-c2nc(NCCc3cnccn3)ncc2-c2ccsc2)sc1C [TCMDC-125363] the “% Inhibition” value was 69.56%.

For CN(CCN1CCC(c2c[nH]c3ccccc23)CC1)c1ccc(-c2nc3cc(Cl)c(Cl)cc3[nH]2)cc1 [TCMDC-139373], the “% Inhibition” value was 50.88%.

For CN(C)CCCOc1ccc(CN2CC[C@H](NC(=O)c3ccc(Cl)c(Cl)c3)C2)cc1Br [TCMDC-140283], the “% Inhibition” value was 16.89%.

In the case of O=C(Nc1cccc(C(F)(F)F)c1)NC1CCN(c2ccnc3ccccc23)C1 (stereo not drawn) [TCMDC-133579], the “% Inhibition” value is reported as -23.57%.

In the case of O=C(/C=C/c1ccc(Cl)c(Cl)c1)NCCCCCCN1CCCN(C(=O)Nc2ccc(F)c(F)c2)CC1 [TCMDC-135938], the “% Inhibition” value is reported as -42.76%.

With COc1ccc2nccc(NN=Cc3cccnc3)c2c1 [TCMDC-142032] the “% Inhibition” value was -14.51%.

In the case of Cc1cccc2[nH]c(-c3cccc(-c4cccc(NC(=O)Nc5ccc(Cl)c(Cl)c5)c4)c3)nc12 [TCMDC-133277], the “% Inhibition” value is reported as -37.89%.

For Cc1cc(N[C@@H](CC(C)C)C(=O)Nc2ccccc2)nc(NCCc2ccc(F)cc2)n1 [TCMDC-134797], the “% Inhibition” value was 10.71%.

In the case of CCc1cn(CCS(C)(=O)=O)c2ccc(C(=O)N[C@@H](Cc3ccccc3)[C@H](O)CNC(C)(C)CCCC(C)C)cc12 [TCMDC-135268], the “% Inhibition” value is reported as 68.72%.

In the case of c1ccc(Oc2ccc(Nc3ccnc4cc(-c5ccc(CN6CCNCC6)o5)ccc34)cc2)nc1 [TCMDC-138421], the “% Inhibition” value is reported as 97.92%.

For O=C(/C=C/c1ccc(Cl)c(Cl)c1)Nc1cccc(CN2CCC(c3c[nH]c4ccc(O)cc34)CC2)c1 [TCMDC-139634], the “% Inhibition” value was -96.41%.

For Cc1cc(CNCCCCCCNCc2cccc([N+](=O)[O-])c2)ccc1O [TCMDC-140413], the “% Inhibition” value was 32.63%.

CSc1ccc(NC(=O)Nc2cc(C)nc3ccccc23)cc1 [TCMDC-139394] was tested, and the “% Inhibition” value was 23.44%.

For N#Cc1ccc(N2CCN(Cc3cccc(-c4ccc(-c5nc6ccccc6[nH]5)cc4)c3)CC2)nc1.O=C(O)C(F)(F)F [TCMDC-133937], the “% Inhibition” value was 5.421%.

With COCCNCc1ccc(-c2ccc(CNC3CCN(Cc4ccccc4)CC3)cc2)cc1 [TCMDC-140490] the “% Inhibition” value was 23.65%.

With CN1CCc2cc(O)c(NS(=O)(=O)c3ccc(-c4ccc(Cl)cc4)cc3)cc2CC1 [TCMDC-141501] the “% Inhibition” value was -85.22%.

In the case of CC(=O)N(C)c1cccc(C(=O)Nc2ccc(-c3cccc(-c4nc5c(C)cccc5[nH]4)c3)cc2)c1 [TCMDC-137072], the “% Inhibition” value is reported as -29.92%.

Cc1cccc2[nH]c(-c3cccc(-c4cccc(NC(=O)C5CC(=O)Nc6ccccc65)c4)c3)nc12 (stereo not drawn) [TCMDC-137097] was tested, and the “% Inhibition” value was 79.84%.

For Cc1ccccc1NC(=S)NC1CCN(CCCCCNC(=O)/C=C/c2ccc(Cl)c(Cl)c2)CC1 [TCMDC-135897], the “% Inhibition” value was 97.66%.

In the case of CN(CCN1CCC(c2c[nH]c3ccccc23)CC1)C(=O)OCCCCCNC(=O)/C=C/c1ccc(Cl)c(Cl)c1 [TCMDC-139374], the “% Inhibition” value is reported as -36.9%.

CC(C)Cc1csc(NC(=O)C=Cc2ccco2)c1C(=O)O [TCMDC-125660] was tested, and the “% Inhibition” value was 6.698%.

CC(C)S(=O)(=O)N1CCN(Cc2ccc3c(c2)nc(NC(=O)c2ccsc2)n3C[C@H](O)c2ccccc2)CC1 [TCMDC-138569] was tested, and the “% Inhibition” value was -9.312%.

For CN(C)CCNc1ncnc2c1[nH]c1ccc(Cl)cc12 [TCMDC-124582], the “% Inhibition” value was 1.888%.

In the case of Cc1ccc(C(=O)NC2C(=O)NC2c2ccccc2)c(C)c1 (stereo not drawn) [TCMDC-131386], the “% Inhibition” value is reported as 4.246%.

CCCOc1cc(OCCC)cc(-c2cc(=O)c3ccccc3[nH]2)c1 [TCMDC-138943] was tested, and the “% Inhibition” value was 63.29%.

Cc1cc(Oc2cc(NC(=O)c3sc4ncn(Cc5ccccc5F)c(=O)c4c3C)cc([N+](=O)[O-])c2)ccc1Cl [TCMDC-125704] was tested, and the “% Inhibition” value was 16.56%.

In the case of COc1ccc2nccc([C@@H](O)CN3CCC(NCc4cc5oc(=O)[nH]c5cc4Cl)CC3)c2c1 [TCMDC-141121], the “% Inhibition” value is reported as -3.584%.

With Cc1ccnc(NC(c2cccc(Cl)c2Cl)c2ccc3cccnc3c2O)c1 (stereo not drawn) [TCMDC-123997] the “% Inhibition” value was 94.28%.

For Cn1cc(C2CCN(CCCCCNC(=O)/C=C/c3ccc(Cl)c(Cl)c3)CC2)c2cc(O)ccc21 [TCMDC-139364], the “% Inhibition” value was -26.1%.
